Compounds with a hit are over-represented: about 10% of the library has one in this group of screens.
MCF10A rerep: A quantitative high throughput screen for small molecules that induce DNA re-replication in MCF 10a normal breast cells | MCF 10A DNA re-replication, Hoechst nuclear intensity, 48 h | Potency, µM (top dose mostly 46.1 µM), inactives show at the highest dose activity, positive = re-replication, usual class: activators | actives 2.9% (n = 350,000); also: % of control where 0% means no effect; nearly all actives have a fitted effect of over 50% in size
Gal4-VP16 FLuc: VP16 counterscreen qHTS for inhibitors of ROR gamma transcriptional activity | Drosophila S2 Gal4-VP16 UAS-luciferase, luminescence, 20 h | AID 2546, 2010 | actives 3.5% (n = 310,000) | Potency, µM (doses to about 53.6 µM), without a hit: at the top dose activity, negative = inhibition, most hits filed as inhibitors;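 also: Gal4-VP16 expression switched on by copper sulfate through the metallothionein promoter; % is scaled to controls: 0 for no effect and ±100 for the full control effect; nearly all actives have a fitted effect of over 50% in size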
SW480 rereplic: A quantitative high throughput screen for small molecules that induce DNA re-replication in SW480 colon adenocarcinoma cells; SW480 DNA re-replication, Hoechst DNA content imaging, 48 h; Potency, µM (titrated, usually from 46.1 µM), inactives show at the highest dose re-replication activation, usual class: activators; actives 1.8% (n = 340,000); also: % of control where 0% means no effect; nearly all actives have a fitted effect of over 55% in size
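Compounds, transferred as 23 nL by pin tool, were incubated with cells for 48 hr; DNA content per nucleus was then quantified by Hoechst staining and fluorescence plate imaging.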
RORgamma inh: qHTS for inhibitors of ROR gamma transcriptional activity. Nuclear receptor ROR-gamma (Mus musculus), P51450. Drosophila S2 Gal4-RORgamma UAS-luciferase reporter, 20 h. Potency, µM (highest dose often 53.6 µM), for inactives: at the top dose activity change, negative = inhibition, actives largely listed as inhibitors. actives 5.4% (n = 310,000); also: % is scaled to controls: 0 for no effect and ±100 for the full control effect; nearly all actives have a fitted effect of over 60% in size
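Drosophila S2 cells stably expressing Gal4-DBD/mouse RORγ fusion under metallothionein promoter plus UAS-luciferase; compound 1 h, then 700 uM CuSO4 induction for 20 h at ambient temperature; inhibition read as reduced luminescence.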
ELG1 repair inh: qHTS screen for small molecules that inhibit ELG1-dependent DNA repair in human embryonic kidney (HEK293T) cells expressing luciferase-tagged ELG1; HEK293T ELG1-luciferase reporter, luminescence, 16 h; DNA damage induced by 5-fluorouridine; Potency, µM (top dose mostly 46.1 µM), without a hit: at the top dose activity change, negative = inhibition, actives largely listed as inhibitors; actives 2.3% (n = 330,000); AID 504467, 2011; also: % is scaled to controls: 0 for no effect and ±100 for the full control effect; nearly all actives have a fitted effect of over 55% in size
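Cells (2,000 per well) received 5-fluorouridine plus test compound or DMSO and were incubated 16 hr at 37 °C, 5% CO2. Luciferase activity was read by luminescence 30 min after ONE-Glo addition; signal suppression marked inhibition of damage-induced ELG1 function.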
ELG1 FLuc counter: qHTS screen for small molecules that inhibit ELG1-dependent DNA repair: Hit Confirmation in Cell-Based Luciferin Assay; shares compounds with ELG1 repair inh; cell-free firefly luciferase luminescence counter-screen, ViewLux; Potency, µM (highest dose often 46.1 µM), inactives show at the highest dose activity change, negative = inhibition, actives largely listed as inhibitors; actives 3% (n = 350); also: % is scaled to controls: 0 for no effect and ±100 for the full control effect
ELG1 Luc conf: HTS assay for small molecules that inhibit ELG1-dependent DNA repair in human embryonic kidney (HEK293T) cells expressing luciferase-tagged ELG1: Hit Confirmation | shares compounds with ELG1 repair inh | HEK293T ELG1-luciferase levels, luminescence; cells co-treated with 5-fluorouridine | Potency, µM (top dose mostly 46.1 µM), inactives show at the top dose activity change, negative = inhibition, hits mostly inhibitors | actives 68% (n = 670); also: % is scaled to controls: 0 for no effect and ±100 for the full control effect; nearly all actives have a fitted effect of over 55% in size
ELG1-Luc MMS: confirmation of human ELG1 repair inhibitors, MMS stimulated. shares compounds with ELG1 repair inh. HEK293T luciferase-tagged ELG1 level, MMS stimulated. Potency, µM (top dose mostly 46.1 µM), for inactives: top-dose activity change, negative = inhibition, most hits filed as inhibitors. actives 53% (n = 670); also: % is scaled to controls: 0 for no effect and ±100 for the full control effect; nearly all actives have a fitted effect of over 60% in size
ELG1 5FU viab: qHTS screen for small molecules that inhibit ELG1-dependent DNA repair: Hit Confirmation with 5FU Viability | shares compounds with ELG1 repair inh | cell viability with 5-FU, ELG1-dependent repair | Potency, µM (top dose mostly 46.1 µM), for inactives: at the top dose activity change, negative = viability loss, actives largely listed as cytotoxic | 670 tested, under 10 active;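 also: ELG1-luc HEK293T cells cotreated with 5-fluorouridine at 10 µM final; viability measured 16 h after compound addition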
ELG1 MMS cell: qHTS screen for small molecules that inhibit ELG1-dependent DNA repair: Hit Confirmation with MMS Viability | shares compounds with ELG1 repair inh | Cell viability with MMS, ELG1-dependent DNA repair | Potency, µM (highest dose often 46.1 µM), for inactives: at the highest dose activity change, negative = viability loss, hits mostly cytotoxic | actives 33% (n = 670);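 also: ELG1-luc HEK293T cells co-treated with 10 µM MMS; viability read 16 h after compound addition; % is scaled to controls: 0 for no effect and ±100 for the full control effect; nearly all actives have a fitted effect of over 60% in size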
Cell viab unstim: qHTS screen for small molecules that inhibit ELG1-dependent DNA repair: Hit Confirmation with Unstimulated Viability Assay; shares compounds with ELG1 repair inh; cell viability counter-screen, unstimulated, luminescence; Potency, µM (highest dose often 45.9 µM), inactives show at the highest dose activity change, negative = loss of viability, most hits filed as cytotoxic; actives 8% (n = 900);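 also: compound exposure lasted 16 hours before reading; % is scaled to controls: 0 for no effect and ±100 for the full control effect; nearly all actives have a fitted effect of over 55% in size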
FLuc biochem: qHTS screen for small molecules that inhibit ELG1-dependent DNA repair: Hit Confirmation in Biochemical Luciferin Assay; Potency, µM (series often up to 57.5 µM), without a hit: top-dose activity, negative = inhibition, usual class: inhibitors; shares compounds with ELG1 repair inh; actives 10% (n = 350); purified firefly luciferase, luminescence counter-screen; also: % is scaled to controls: 0 for no effect and ±100 for the full control effect
An asterisk follows results filed as active; ? = inconclusive; nt = no result given. Calls follow the shape of the dose curve; as a rule, active = well fitted curve in the direction sought with a large enough effect; inconclusive = small, poorly fitted or top-dose-only effect, or another doubt; inactive = no such curve, though single readings can be large; an effect the other way counts as inactive or inconclusive. Potency is read from the fitted curve at half-maximal effect.

SMILES	MCF10A rerep	Gal4-VP16 FLuc	SW480 rereplic	RORgamma inh	ELG1 repair inh	ELG1 Luc conf	ELG1-Luc MMS	ELG1 5FU viab	ELG1 MMS cell	Cell viab unstim	others
CC(=O)N1CC=CC1(CC(C)C)C(=O)NCc1ccccn1 (configuration not stated)	nt	21%	nt	-25%	nt	nt	nt	nt	nt	nt
CCCCn1c(N)c(N(CC(C)C)C(=O)C2CC(=O)N(Cc3ccccc3)C2)c(=O)[nH]c1=O (configuration not stated)	0%	nt	1%	nt	14%	nt	nt	nt	nt	nt
Cc1ccc(C)c(N2CCN(C(=O)CCS(=O)(=O)c3ccc4c(c3)NC(=O)C(C)S4)CC2)c1 (configuration not stated)	-15%	?	-10%	42%	4.6µM*	13µM*	2µM*	?	2µM*	?
Cc1ccc(C(=O)Cn2c3c(sc2=N)CCCC3)cc1	nt	?	nt	0.79µM*	nt	nt	nt	nt	nt	?	ELG1 FLuc counter=-2%;FLuc biochem=0.092µM*
CCN(C[C@H]1N[C@@](C)(C(=O)OC)[C@H]2C(=O)N(C)C(=O)[C@@H]12)C(=O)C1CCCCC1	-5%	nt	?	nt	-1%	nt	nt	nt	nt	nt
CN1CCC(=NNC(=O)CN(c2cccc(Br)c2)S(C)(=O)=O)CC1	-2%	-6%	-2%	-30%	12%	nt	nt	nt	nt	nt
CCOc1cc(/C=N/Nc2cc(C)nc(-n3nc(C)cc3C)n2)ccc1O	?	18µM*	?	?	2.6µM*	6.3µM*	?	?	?	?
Cc1cc(C(=O)Nc2ccc(Br)cn2)sc1C	16%	nt	1%	nt	?	nt	nt	nt	nt	?
COc1ccc(C2=Nn3c(nnc3-c3ccncc3)SC2)cc1	17%	-5%	?	21%	2.3µM*	6.3µM*	?	-2%	-6%	-12%	ELG1 FLuc counter=-3%;FLuc biochem=-10%
CCOC(=O)N1CCC(NC(=O)CN(c2ccc(C(C)C)cc2)S(=O)(=O)c2c(C)nn(C)c2C)CC1	6%	-3%	-1%	15%	2%	nt	nt	nt	nt	nt
O=C(NCc1ccccc1)c1ccc2c(c1)OCCO2	-1%	4%	1%	?	?	nt	nt	nt	nt	nt
CCN(CC)C(=O)c1ccc2c3c(cccc13)C(=O)N(CCc1ccc(OC)c(OC)c1)C2=O	?	-6%	110%	33%	4.6µM*	11µM*	10µM*	?	22µM*	25µM*
CC[C@]1(O)C[C@@H]2CN(CCc3c([nH]c4ccccc34)[C@](C(=O)OC)(c3cc4c(cc3OC)N(C=O)[C@H]3[C@@](O)(C(=O)OC)[C@H](C(=O)OC)[C@@]5(CC)C=CCN6CC[C@]43[C@H]65)C2)C1	nt	4%	nt	43%	nt	nt	nt	nt	nt	nt
COc1ccc(C(=O)Nc2cc3c(cc2N2CCCCC2)n(C)c(=O)n3C)cc1OC	?	8%	-39%	3.5µM*	-7%	?	9%	?	-2%	0%	ELG1 FLuc counter=100%;FLuc biochem=-2%
COc1ccccc1N1CCN(C(=O)CCCN2C(=O)c3cccc4cccc(c34)C2=O)CC1	?	-17%	4%	-10%	4.6µM*	7.9µM*	?	?	-4%	?
Cn1ccnc1SCC(=O)c1ccc(O)cc1	-9%	29%	-17%	11%	?	nt	nt	nt	nt	nt
COc1cc(C(=O)NCCOc2cc(C)ccc2C(C)C)cc(OC)c1OC	?	?	?	-30%	4.6µM*	14µM*	7.1µM*	-4%	5.6µM*	?
COC(=O)c1ccc(-c2nc3ccccc3[nH]2)cc1	-3%	?	nt	-33%	?	nt	nt	nt	nt	nt
Cc1ccc(C)c(S(=O)(=O)NCc2ccncc2)c1	7%	?	-13%	?	?	nt	nt	nt	nt	nt
O=C(Nc1cccc(NC(=O)c2cccc([N+](=O)[O-])c2)n1)c1cccc([N+](=O)[O-])c1	0%	-19%	-6%	?	2.1µM*	?	6%	-4%	?	?
O=C(N[C@H]1/C=C\[C@@H](O)CCCC1)OCc1ccccc1	-2%	nt	-60%	nt	?	nt	nt	nt	nt	5%
Cc1cc(C)n(CCCNC(=O)C2CC(=O)N(Cc3ccccc3)C2)n1 (configuration not stated)	-2%	nt	-4%	nt	3%	nt	nt	nt	nt	nt
COc1ccc(OC[C@@H](O)CNC(=O)c2cccc3c2C(=O)c2ccc(-c4ccc(F)cc4OCc4ccccc4)cc2S3(=O)=O)cc1	19%	nt	0%	nt	2.3µM*	3.1µM*	5%	?	?	0%
COc1ccc(C(=O)c2ccc(Cl)cc2)cc1	1%	-2%	-5%	3%	?	nt	nt	nt	nt	nt

Source: PubChem BioAssay (National Center for Advancing Translational Sciences (NCATS))
